Here are results for 15 compounds from PubChem BioAssay (NCI).

Common to all, as to assay: NCI-60 one-dose screen, 48 h (100 = growth as untreated, 0 = no growth, -100 = all killed)
What all share (conditions): 10 µM

In assay [1] the test system is T-47D breast.
The subject of assay [2] is BT-549 breast.
Assay [3] deals with MDA-MB-435 melanoma.
Assay [4] deals with SW-620 colon.
The subject of assay [5] is MCF7 breast.
Assay [6] deals with HCT-116 colon.
Assay [7] relates to HCC-2998 colon.
Assay [8] concerns KM12 colon.

This is part of a sample that, as a whole, favours compounds with a hit. Of some 83,000 tested, about 20% had one in any assay.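 Values shown are percent growth following 48 h exposure of cells in 96-well plates to a single concentration of compound; below 10 was considered active.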 Unmarked numbers belong to inactive results. Calls of active or inactive are those of the source.

With `COc1ccc(CCc2nc3cc(-c4c(C)noc4C)ccc3n2CCN2CCOCC2)cc1`, the growth in assay [1] is 28.2%; in assay [2], 81.4%; in assay [3] it was 26.1%; in assay [4], 26.6%; in assay [5], 34.5%; in assay [6], 31.1%. For the same compound, the growth is 47.3% in assay [7] and 33.6% in assay [8].

As to `CCOC(=O)[C@@H](Cc1ccccc1)NC(=O)c1[nH]c2ccc(Cl)cc2c(=O)c1C`, the growth in assay [1] was 87.1%; in assay [2], 108%; in assay [3], 103%; in assay [4], 96.3%; in assay [5], 96.8%; in assay [6], 65.2%. Moreover, the values for the growth in assay [7] and in assay [8] were 87.6% and 97%, respectively.

For the compound `COc1cc(CSc2nc3ccc(C)cc3c(=O)n2-c2ccccc2)cc(OC)c1OC`, the growth in assay [1] is 28.2%; in assay [2], 19.6%; in assay [3], -20% (active); in assay [4], 29.7%; in assay [5], 19.9%; in assay [6], 26.6%. Further, the growth is 49.7% in assay [7] and 25.3% in assay [8].

Consider `CCOC(=O)c1ccc(N(C=O)CCC(=O)CCl)cc1`, for which the growth was -4.12% (active) in assay [1]; -63.2% (active) in assay [2]; -23.9% (active) in assay [3]; 7.93% (active) in assay [4]; -8.44% (active) in assay [5]; 1.64% (active) in assay [6]. Moreover, the results for the growth in assay [7] and in assay [8] were 14.2% and 4.98% (active), respectively.

Take `Cc1noc(C)c1-c1ccc2nc(NC(=O)[C@H]3CCN(C#N)C3)cn2c1`: the growth in assay [1] was 54.8%; in assay [2], 76.3%; in assay [3], 81.7%; in assay [4], 83.6%; in assay [5] it was 71.1%; in assay [6], 82.1%. In addition, the growth was 90.4% in assay [7] and 91.3% in assay [8].

As for `COc1cc([C@@H]2c3cc4c(cc3[C@H](SC(=N)N)[C@H]3COC(=O)[C@H]23)OCO4)cc(OC)c1OC`, the growth in assay [1] was 58.6%; in assay [2] it was 21.7%; in assay [3] it was -31.1% (active); in assay [4], 22.5%; in assay [5], 14.4%; in assay [6], 0.571% (active). Also, the figures for the growth in assay [7] and in assay [8] were -1.43% (active) and -0.331% (active), respectively.

Turning to `COc1ccc(Cn2cc3c(c2-c2cc(OC)c(OC)c(OC)c2)CCc2cnoc2-3)cc1N`, the growth in assay [1] is 43.4%; in assay [2] it was 26.3%; in assay [3] it was -37% (active); in assay [4] it was 20.4%; in assay [5] it was 16%; in assay [6], 0.095% (active). The growth in assay [7] is -9.27% (active); in assay [8] it was 1.77% (active).

As to `C[N+]1=C(/C=C/c2ccc(I)cc2)C(C)(C)c2ccccc21`, the growth was 89.3% in assay [1]; 93% in assay [2]; 75.7% in assay [3]; 51.5% in assay [4]; 87.7% in assay [5]; 87.2% in assay [6]. For the same compound, the growth in assay [7] is 103%; in assay [8], 88.9%.

As to `C[n+]1c(/C=C/c2c[nH]c3ccccc23)ccc2ccccc21`, the growth is 12.1% in assay [1]; 94.7% in assay [2]; 60.3% in assay [3]; 48.8% in assay [4]; 19.4% in assay [5]; 31% in assay [6]. The growth in assay [7] was 75.6%; in assay [8], 38.9%.

In the case of `O=C(N/N=c1/ccoc2cccnc12)N1CCN(c2ncccn2)CC1`, the growth in assay [1] is 9.29% (active); in assay [2], 47.9%; in assay [3], 34.9%; in assay [4] it was 33.1%; in assay [5] it was 11.2%; in assay [6], 16%. Also, the growth in assay [7] is 26.1%; in assay [8] it was 24.7%.

As to `COc1c(C)c(C)c(OC)c2c1[nH]c(=O)c1c3cccnc3cn21`, the growth in assay [1] was 94.9%; in assay [2] it was 124%; in assay [3] it was 110%; in assay [4] it was 99.3%; in assay [5], 88.5%; in assay [6], 104%. Moreover, the growth in assay [7] is 120%; in assay [8] it was 106%.

With `CCCCCCCCCCCCCCCC(=O)N1CCN(C)CC1`, the growth in assay [1] is 74.3%; in assay [2], 83.1%; in assay [3] it was 59.8%; in assay [4], 90%; in assay [5], 85%; in assay [6], 57.3%. Also, the growth in assay [7] is 81.8%; in assay [8] it was 76.2%.

Consider `CC(=O)n1nc(C(=O)OC(C)(C)C)c2cc(F)c(F)cc21`, for which the growth in assay [1] was 104%; in assay [2] it was 119%; in assay [3] it was 95.9%; in assay [4] it was 94.1%; in assay [5], 99.2%; in assay [6], 95%. For the same compound, the growth in assay [7] was 102%; in assay [8] it was 90%.

As to `COc1ccc(C(=O)/C=C/c2cc(-c3ccc(OC)c(OC)c3)n[nH]2)cc1OC`, the growth is -7.46% (active) in assay [1]; -60.1% (active) in assay [2]; -33.1% (active) in assay [3]; -48.8% (active) in assay [4]; 4.18% (active) in assay [5]; -89.2% (active) in assay [6]. The values for the growth in assay [7] and in assay [8] were -85.8% (active) and -74.1% (active), respectively.

With `O=[N+]([O-])c1ccc(Br)o1`, the growth in assay [1] is 91.3%; in assay [2], 97%; in assay [3] it was 109%; in assay [4], 109%; in assay [5], 95.7%; in assay [6], 101%. The growth in assay [7] is 95%; in assay [8] it was 99.1%.
